Screening results from PubChem.
Shown is part of a subset that was picked to be rich in hits.
Lassa entry inh: qHTS for Inhibitors of binding or entry into cells for Lassa Virus | Lassa virus pseudotype entry inhibition, cell reporter | Potency, µM (doses to about 37.9 µM), inactives show top-dose activity change, negative = inhibition, most hits filed as inhibitors | hit rate 1.2% among 300,000; calls by dose curve; tested in HEK293 cells; further: potency means the concentration at half of the fitted maximal effect; on the % scale 0 is the no-effect control and ±100 the full control effect; nearly all actives have a fitted effect of over 50% in size
Shiga inhibitor: A qHTS for Small Molecule Inhibitors of Shiga Toxin; Vero cells, Shiga toxin protein synthesis inhibition reporter; inhibition, % at 38.7 µM; hit rate 9.2% among 290,000; in the data active means inhibition mostly above about 28%, no sharp cut-off; inactive means mostly below about 43%; further: 0% is about no effect
CHX counter: Cycloheximide Counterscreen for Small Molecule Inhibitors of Shiga Toxin; cell reporter, cycloheximide protein synthesis inhibition counterscreen; max response, %; hit rate 12% among 300,000; AID 2314, 2010; in the data active means max response mostly above about 13%, no sharp cut-off; inactive means mostly below about 14%; further: read at 38.3 µM for the half of the compounds with a filed dose; 0% is about no effect
AMA1-RON2 inh: qHTS for Inhibitors of AMA1-RON; Towards Development of Antimalarial Drug Lead: Primary Screen | Plasmodium falciparum AMA1 (3D7) - RON2 peptide interaction | hit rate 0.2% among 360,000 | AlphaScreen AMA1-biotinylated RON2 peptide binding | AID 720542, 2013 | Potency, µM (top dose mostly 58.2 µM), for the others: top-dose activity change, negative = inhibition, most hits filed as inhibitors; active means well fitted inhibition curve with a large enough effect; inconclusive means small, poorly fitted or top-dose-only effect; inactive means no such curve, though single readings can be large or run the other way;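 further: potency means the concentration at half of the fitted maximal effect; 0% = vehicle wells and -100% = peptide control; nearly all actives have a fitted effect of over 45% in size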
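AMA1 (3D7) with his tag at 25 nM final met compounds first, then biotinylated RON2 peptide at 25 nM; detection used donor plus acceptor beads, 10 µg/mL apiece, read by AlphaScreen after 30 min at room temperature.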
Marburg entry inh: qHTS for inhibitors of binding or entry into cells for Marburg Virus | hit rate 1.8% among 300,000 | Marburg virus pseudotyped entry inhibition, cell reporter | Potency, µM (series often up to 37.8 µM), inactives show top-dose activity change, negative = inhibition, actives largely listed as inhibitors; calls by dose curve; tested in HEK293 cells; further: potency means the concentration at half of the fitted maximal effect; on the % scale 0 is the no-effect control and ±100 the full control effect
An asterisk follows results filed as active; i = inactive; ? = inconclusive; · = no result shown; ! = not active in a repeat; [ ] = another dose, or the depositor's remark.

SMILES	Lassa entry inh	Shiga inhibitor	CHX counter	AMA1-RON2 inh	Marburg entry inh
c1ccc(-c2cn(C[C@H]3CC[C@H](Cn4cc(-c5ccccn5)nn4)O3)nn2)nc1	·	16	0	1µM*	·
COc1ccc(N2CC(C(=O)NCc3n[nH]c(=O)c4ccccc34)CC2=O)cc1 (stereo not given)	14%	·	·	-2%	11%
CCn1cnc2sc(C(=O)Nc3ccc4c(c3)OCO4)c(C)c2c1=O	?	94*	38*	5%	15%
CCOC(=O)c1c(C)[nH]c(C(=O)OCCOc2ccccc2C)c1C	·	61*	45*	-4%	·
Cc1ccc(S(=O)(=O)NC(=O)C2(C)CCN2C(=O)c2cccc(F)c2)nc1 (stereo not given)	·	·	·	65%	·
Cc1cc(C)nc(SCC(=O)Nc2ccc(S(=O)(=O)Nc3ncccn3)cc2)n1	-2%[46.1 µM]	75*	35*	0%	12%[46.1 µM]
O=C(c1cc2ccccc2c(=O)o1)N1CCCc2ccccc21	2%	50	17*	18%	7%
CN(Cc1cnc2nc(N)nc(N)c2n1)c1ccc(C(=O)N[C@H](CCC(=O)O)C(=O)O)cc1	·	·	·	·	0.04µM*
COc1cc(NC(=S)Nc2cccc(C)n2)cc(OC)c1OC	·	-19	1	11%	·
COc1ccc(-c2cc(C(=O)N/N=C/c3sccc3C)c3ccccc3n2)c(OC)c1	3.2µM*	-6	5	0%	5µM*
CN(C(=O)c1ccncc1)C1CCCCC1	-2%[46.1 µM]	-10	-3	-2%	-11%[46.1 µM]
Cc1ccc(Nc2cc(Cl)nc(N)n2)c([N+](=O)[O-])c1	9%[46.1 µM]	·	·	10%	-15%[46.1 µM]
N=c1c2c(-c3ccccc3)c(-c3ccccc3)n(Cc3ccco3)c2ncn1Cc1ccccc1	1%	12	3	9%	-8%
Fc1ccc([C@H]2CCNC[C@H]2COc2ccc3c(c2)OCO3)cc1	·	·	·	·	16µM*
CN1CCN(NC(=O)Nc2cc(Cl)cc(Cl)c2)CC1	·	-4	-1	-5%	·
O=C(c1ccc2c(c1)N(Cc1ccccc1)C(=O)c1ccccc1S2(=O)=O)N1CCc2ccccc21	-22%[46.1 µM]	·	·	·	?
COc1cccc(CNC(=O)c2cnc(N3CCCCC3)c3ccccc23)c1	-3%[46.1 µM]	·	·	·	·
COc1cccc(NC(=O)[C@@H]2CCCN2C(=O)[C@@H]2Cc3ccccc3CN2C(=O)OC(C)(C)C)c1	·	52	20*	-9%	·
Cc1ccc(O)c(NC(=O)c2cc(-c3cccs3)on2)c1	-27%	79*	21*	-2%	8.9µM*
Cc1ccc(NC(=O)Nc2cccc([N+](=O)[O-])c2)nc1	0%	85*	20*	-2%	-2%[46.1 µM]
CCOc1ccc(-n2c(-c3ccccc3)nnc2-c2ccccc2)cc1	?	8	-4	-5%	-31%
COc1cccc(NC(=O)C(=O)N2CCOCC2)c1	3%	50*	41*	1%	7%
CN=c1scc(-c2ccc(Br)cc2)n1C	19%	-11	2	-3%	7%[46.1 µM]
COc1ccc(Cl)cc1C(=O)Nc1ccc2c(c1)OCCO2	·	36*	30*	-2%	·
Cc1ccc(CC(=O)NCc2ccc(F)cc2)cc1	-21%	28	11*	-7%	?
SMILES	Lassa entry inh	Shiga inhibitor	CHX counter	AMA1-RON2 inh	Marburg entry inh
Cc1ccc(S(=O)(=O)C[C@@H]2OC[C@H](Cc3ccccc3)N2S(=O)(=O)c2ccc(C)cc2)cc1	·	·	·	-13%	·
Cc1nonc1CC(=O)N1CCCC(C(=O)c2ccc(Cl)cc2)C1 (stereo not given)	·	-4	-3	-5%	·
COc1ccc(C(=O)Nc2ccccc2C(=O)N/N=C/c2cccc3ccccc23)cc1	?	119*	31*	3%	?
O=C(c1cc2sccc2n1Cc1ccc(F)cc1)N1CCN(c2nc3ccccc3s2)CC1	-35%	10	0	-21%	3.5µM*
COc1ccc2c(c1)OC(=O)CC2c1ccc2c(c1)OCO2 (stereo not given)	·	i	8	·	·
O=C(Nc1cccc(Cl)c1)N1CCCCCC1	2%	23	15*	0%	2%
CCOc1cccc(C(=O)Nc2ccc3[nH]ncc3c2)c1	?	22*	36*	0%	-28%
O=C(Nc1cccc2ccccc12)c1cnccn1	26%	62*	31*	0%	?
CC(=O)c1ccc(NC(=O)c2ccc3nc(C)sc3c2)cc1	·	·	87*	-2%	·
O=C(c1cc(-c2ccc(Cl)cc2)on1)N1CCN(c2ccc(F)cc2)CC1	?	-7	-2	17%	8%[46.1 µM]
